High-throughput results deposited in PubChem BioAssay by National Center for Advancing Translational Sciences (NCATS).
Shiga toxin inh – Shiga toxin inhibition. 290,000 tested, 9.2% active. inhibition, % at 38.7 µM. Vero cells, Shiga toxin protein synthesis inhibition reporter; in the data active = inhibition mostly above about 28%, no sharp cut-off; inactive = mostly below about 43%
AMA1-RON2 inh – AMA1-RON2 (P. falciparum) interaction inhibition; AlphaScreen AMA1-biotinylated RON2 peptide binding; Potency, µM (top dose mostly 58.2 µM), hits mostly inhibitors; 360,000 tested, 0.2% active; note: nearly all actives have a fitted effect of over 45% in size
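AMA1 (3D7) with his tag at 25 nM final met compounds first, then biotinylated RON2 peptide at 25 nM; detection used donor plus acceptor beads, 10 µg/mL apiece, read by AlphaScreen after 30 min at room temperature.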
Cycloheximide cs – counter-screen for Shiga toxin inhibitors: cycloheximide protein synthesis inhibition; cell reporter, cycloheximide protein synthesis inhibition counterscreen; max response, %; 300,000 tested, 12% active; AID 2314; in the data active = max response mostly above about 13%, no sharp cut-off; inactive = mostly below about 14%; note: read at 38.3 µM for the half of the compounds with a filed dose
HCV inh – inhibitors of hepatitis C virus infection; AID 651820; Potency, µM (titrated, usually from 41.8 µM), most hits filed as inhibitors; Huh7.5.1 HCVcc-Cre infection, luciferase reporter, 44 h; 340,000 tested, 3.4% active
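A cell-based infection assay in which seeded cells (1,000 per well) receive test compound after 4 h, are inoculated with HCVcc-Cre at approximately 0.5 moi, and are incubated 44 h before luminescence detection.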
Pf growth 96h – P. falciparum growth inhibition at 96 hours; P. falciparum luciferase reporter growth, 96 h; Potency, µM (titrated, usually from 28.7 µM), usual class: inhibitors; 320,000 tested, 6.9% active
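Cell-based qHTS: luciferase-tagged P. falciparum in erythrocytes (2% hematocrit, 0.05% parasitemia final) incubated with compounds for 96 hours, 37 C, 5% CO2; luciferase detection reagent then added and luminescence measured.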
Pf growth 48h – P. falciparum growth inhibition at 48 hours (one generation); P. falciparum luciferase growth in erythrocytes, 48 h; Potency, µM (top dose mostly 28.7 µM), usual class: inhibitors; 310,000 tested, 5.9% active
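A one-generation exposure of luciferase-tagged malaria parasites in RPMI 1640/Albumax erythrocyte culture, 37 C and 5% CO2. Inhibition is inferred from decreased luminescence after adding detection reagent.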
Each line names hits and unclear results; the compound was inactive in the other large screens. An excerpt weighted towards active compounds, which were near 21% of everything screened. Unless noted, calls come from the whole dose curve; as a rule, active = well fitted curve in the direction sought with a large enough effect; inconclusive = small, poorly fitted or top-dose-only effect, or another doubt; inactive = no such curve, though single readings can be large; an effect the other way counts as inactive or inconclusive.

CC1(C)OC(=O)C(=NNc2ccc(C(=O)O)cc2)C(=O)O1	none
CCc1ccc(NC(=S)N(CCN2CCOCC2)Cc2ccccc2F)cc1	none
O=C(Nc1nc(-c2cc3ccccc3oc2=O)cs1)c1ccc(Br)o1	none
CN(CC1CCOCC1)C(=O)CC1C(=O)NCCN1Cc1cccc(F)c1 (stereo not given)	Pf growth 48h inconclusive
CCCNC(=O)c1ccc(OC)cc1OC	none
CC(C)(C)C(=O)OC/C(N)=N/OC(=O)c1ccc(Cl)c(Cl)c1	Cycloheximide cs 20, Pf growth 96h inconclusive, Pf growth 48h inconclusive
COc1cc(C(C(=O)NC2CCCC2)N(CCO)C(=O)Cn2nnc(-c3ccc(C)o3)n2)ccc1O (stereo not given)	none
CC(C)(C)c1ccc(NC(=O)CCNC(=O)c2ccco2)cc1	Cycloheximide cs 19
C=CCn1c(SCC(=O)NCC2CCCO2)nc2scc(-c3ccc(OC)cc3)c2c1=O (stereo not given)	Pf growth 96h 5.2µM (no result: HCV inh)
COc1ccc(/C=N/NC(=O)c2ccn[nH]2)cc1COc1ccc(Cl)cc1	Cycloheximide cs 31, Pf growth 48h inconclusive
COCCNC(=O)/C(C#N)=C/c1c(N2CCN(c3ccccc3)CC2)nc2c(C)cccn2c1=O	Pf growth 96h inconclusive, Pf growth 48h 13µM
Cc1ccccc1C(=O)c1cccn1CC(=O)N1CCCCC1	none
CC(C)NC(=O)c1ccc2c(c1)N(Cc1ccccc1)C(=O)C(C)(C)O2	Pf growth 48h inconclusive
Cc1onc(-c2c(F)cccc2Cl)c1C(=O)ONC(=O)c1ccco1	none
COc1ccc(NC(=O)c2ccc3c(c2)C(=O)N(CC2CCCO2)C3=O)cc1O (stereo not given)	none
COc1ccc(C2=Nc3ccc(C)cc3C(c3ccccc3)N2CC(=O)NN)cc1 (stereo not given)	Pf growth 96h 1.9µM
N=c1c2c(ncn1Cc1ccco1)Oc1cc(O)ccc1C2c1ccccc1 (stereo not given)	HCV inh inconclusive, Pf growth 96h inconclusive, Pf growth 48h 12µM
O=C(Nc1nc(-c2cccs2)cs1)c1cc2ccccc2oc1=O	none (no result: AMA1-RON2 inh, HCV inh)
O=S(=O)(Nc1cc(Br)cc2cccnc12)c1cccc2ccccc12	none (no result: AMA1-RON2 inh, HCV inh, Pf growth 96h, Pf growth 48h)
Cc1ccc(NC(=O)Cc2nnc(SCC(=O)NC3CCCC3)n2C)c(C)c1	none
Cc1cccc(-c2cc3nc4c(c(NCc5ccco5)n3n2)CCCC4)c1	Shiga toxin inh 126, Cycloheximide cs 57, HCV inh 7.1µM
CCN(CCCNC(=O)Cn1cc2c(n1)CCCC2)c1cccc(C)c1	Pf growth 96h 13µM
C=CCn1c(C(C)NC(=O)CCC)nc2ccccc21 (stereo not given)	HCV inh 11µM
COC(=O)Cn1nc(C)c2ccccc2c1=O	none
O=C(Nc1nc2ccc(S(=O)(=O)N3CCOCC3)cc2s1)c1cccs1	Shiga toxin inh 39, Cycloheximide cs 18, Pf growth 96h inconclusive
Cc1ccc(NC(=O)C/C(N)=N/OC(=O)Nc2ccc(C)c(Cl)c2)cc1	none (no result: Shiga toxin inh, Cycloheximide cs)
O=C(CCn1nnc2ccccc21)OCC(=O)c1ccc(F)cc1	none
O=C(O)Cc1ccc(C(=O)c2cccs2)s1	Pf growth 96h 10µM
Cc1cc(OC(=O)c2c(F)cc(F)cc2F)nc(C)n1	Pf growth 48h inconclusive
O=C(CSC1=NCCN1)NC(c1ccccc1)c1ccccc1	HCV inh 10µM, Pf growth 48h inconclusive
CC(=O)Nc1ccc(S(=O)(=O)NCC2CCC(C(=O)NCCCN3CCCC3=O)CC2)cc1 (stereo not given)	Pf growth 96h inconclusive
OC1CCCCC1Sc1nc2ccccc2s1 (stereo not given)	Shiga toxin inh 104, Cycloheximide cs 42, HCV inh inconclusive, Pf growth 96h inconclusive
COc1ccccc1-c1cn[nH]c1-c1ccc(OCc2ccc([N+](=O)[O-])cc2)cc1O	Pf growth 48h inconclusive
O=C(CSc1nc2ccccc2n1S(=O)(=O)c1cccc([N+](=O)[O-])c1)NCc1cccs1	Cycloheximide cs 26.9
CCOc1ccc(-c2nnc(-c3ccncc3)o2)cc1OCC	HCV inh inconclusive
Cc1ccc2c(nc3s/c(=C/c4cccs4)c(=O)n32)c1C	Cycloheximide cs 30 (no result: Pf growth 96h)
COc1cccc(-c2cc3nc(-c4ccccc4)cc(N4CCCC(O)C4)n3n2)c1 (stereo not given)	HCV inh 3.98µM, Pf growth 48h 11.7µM
CSc1ccccc1NC(=O)c1cc(-c2ccco2)on1	Shiga toxin inh 55.1, Cycloheximide cs 18.0
CC1=CC(C)(C)N2C(=O)C3(C(C#N)=C(N)Oc4cc(C)oc(=O)c43)c3cccc1c32 (stereo not given)	HCV inh inconclusive, Pf growth 96h 15µM, Pf growth 48h inconclusive
C[C@]12c3[nH]c4ccc(Cl)cc4c3CCN1C(=O)[C@@H](CC(=O)NCCc1ccccn1)C[C@@H]2C(=O)N1CCCCC1	HCV inh inconclusive (no result: Shiga toxin inh, Cycloheximide cs, Pf growth 96h, Pf growth 48h)
Nc1ccc(-c2nc3ccc(N)cc3o2)cc1	Cycloheximide cs 39 (no result: Pf growth 48h)
COc1ccc(NC(=S)N/C(=N/S(=O)(=O)c2ccc(C)cc2)c2ccccc2)cc1	Shiga toxin inh 60.8, Cycloheximide cs 34.1
CCOC(=O)Cn1ncc2c3ccccc3n(CC(=O)OCC)c2c1=O	none (no result: Pf growth 48h)
Cc1cccc(OCc2nc(-c3ccc(Br)o3)no2)c1	Shiga toxin inh 92
CCN(Cc1ccccc1)c1ccc(N=Nc2nn(C)c(C)c2[N+](=O)[O-])cc1	AMA1-RON2 inh 10µM, Cycloheximide cs 17.2, HCV inh inconclusive, Pf growth 96h inconclusive, Pf growth 48h 1.65µM
